12-hLO inh: qHTS Assay for Inhibitors of 12-hLO (12-human lipoxygenase); Polyunsaturated fatty acid lipoxygenase ALOX12 (Homo sapiens), P18054; purified 12-hLO, xylenol orange hydroperoxide absorbance; Potency, µM (series often up to 57.1 µM), for inactives: top-dose activity change, negative = inhibition, most hits filed as inhibitors; 150,000 compounds, 0.12% hits; AID 1452, 2008; further: potency means the concentration at half of the fitted maximal effect; nearly all actives have a fitted effect of over 55% in size
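150 nM 12hLO, 25 mM Hepes pH 7.0 + 0.01% Triton X-100; cpd preinc 15 min RT; 40 uM arachidonic acid, 30 min RT; Fe-XO 30 min; A573/A405 ratio as read-out.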
PNC inhibitor: High Content Assay for Compounds that inhibit the Assembly of the Perinucleolar Compartment. PC3M PTB-GFP, PNC prevalence imaging, 16 h; stronger effect = lower value. activity change (PNC), negative = inhibition, % at 10 µM. 140,000 compounds, 3.1% hits. AID 2417, 2010;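 active means readout at or below -70, meaning at least 70% loss of cells showing the perinucleolar compartment, a nuclear body marking cancer cells; inconclusive means readout between -30 and a set limit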;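 further: plate controls were DMSO wells for no effect and camptothecin positive control wells for full effect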
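Compounds are pinned in duplicate onto adhered PC3M cells stably expressing GFP-tagged PTB and incubated 16 h at 37 C. Cells are then fixed, nuclei stained with Hoechst, and PNC-positive cells counted.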
GLA spleen mod: qHTS Assay for Inhibitors and Activators of Human alpha-Galactosidase From Spleen Homogenate. Alpha-galactosidase A (Homo sapiens), P06280. human spleen homogenate, 4MU-alpha-Gal fluorescence, 40 min. Potency, µM (highest dose often 80 µM), for the others: at the highest dose activity change, negative = inhibition, usual class: inhibitors. 240,000 compounds, 0.008% hits;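 further: potency means the concentration at half of the fitted maximal effect; 0% = enzyme with vehicle and -100% = no enzyme basal signal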
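Spleen homogenate 1 ug + cpd (titration) + 4-MU-alpha-D-galactopyranoside 1 mM; 37C 40 min; 50 mM citrate/phosphate pH 5.0, 0.01% Tween-20; stop pH 10; fluorescence 365/440; AC50 via Hill.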
GLA inh pH 4.5: qHTS Assay for Inhibitors of Human alpha-Galactosidase at pH 4.5; Alpha-galactosidase A (Homo sapiens), P06280; purified enzyme, 4-MU-alpha-Gal fluorescence, pH 4.5; activity change, negative = inhibition, % at 105 µM; 230,000 tested, under 10 active; AID 1467, 2008;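 further: 0% = full activity with enzyme and -100% = basal without enzyme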
ALDH1A1 block: qHTS Assay for Inhibitors of Aldehyde Dehydrogenase 1 (ALDH1A1); Potency, µM (titrated, usually from 75.3 µM), without a hit: at the highest dose activity, negative = inhibition, most hits filed as inhibitors; AID 1030, 2008; 220,000 compounds, 7.3% hits; Aldehyde dehydrogenase 1A1 (Homo sapiens), P00352; Purified ALDH1A1, NADH fluorescence, propionaldehyde substrate; active means well fitted inhibition curve with a large enough effect, not every such curve was filed as active; inconclusive means small, poorly fitted or top-dose-only effect, or another doubt; inactive means no such curve, though single readings can be large or run the other way;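 further: potency means the concentration at half of the fitted maximal effect; plate controls were no enzyme wells and a reference inhibitor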
HPGD block: qHTS Assay for Inhibitors of HPGD (15-Hydroxyprostaglandin Dehydrogenase); 15-hydroxyprostaglandin dehydrogenase [NAD(+)] (Homo sapiens), P15428; purified HPGD, NADH fluorescence kinetic, PGE2 substrate; Potency, µM, for inactives: top-dose activity change, negative = inhibition, actives largely listed as inhibitors; 150,000 compounds, 4.3% hits; active means well fitted inhibition curve with a large enough effect, not every such curve was filed as active; inconclusive means small, poorly fitted or top-dose-only effect, or another doubt; inactive means no such curve, though single readings can be large or run the other way; further: potency means the concentration at half of the fitted maximal effect
Target sequence (P15428 whole entry, looked up): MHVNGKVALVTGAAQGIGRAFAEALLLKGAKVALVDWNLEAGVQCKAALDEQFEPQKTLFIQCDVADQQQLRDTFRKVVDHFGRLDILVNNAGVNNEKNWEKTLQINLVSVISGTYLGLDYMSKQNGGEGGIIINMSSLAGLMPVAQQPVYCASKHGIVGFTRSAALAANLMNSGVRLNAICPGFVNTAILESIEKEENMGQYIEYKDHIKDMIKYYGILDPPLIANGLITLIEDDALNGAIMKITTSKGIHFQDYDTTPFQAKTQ
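20 nM HPGD preincubated 15 min at room temperature with compound in 50 mM Tris-HCl pH 8, 0.01% Tween 20. Started with 1 mM NAD+ and 30 uM prostaglandin E2; NADH fluorescence (360/450 nm) read 5 times over 30-s intervals, last minus first.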
Active calls of the source: *; u = inconclusive; x = no result given; [ ] = another dose, or the depositor's remark. Most compounds without a hit are left out; they make up all but 10% or so of the library. Unless noted, the call rests on the fitted dose curve; in most records, active means well fitted curve in the direction sought with a large enough effect; inconclusive means small, poorly fitted or top-dose-only effect, or another doubt; inactive means no such curve, though single readings can be large; an effect the other way counts as inactive or inconclusive. Unless noted, on the % scale 0 is the no-effect control and ±100 the full control effect.

SMILES	12-hLO inh	PNC inhibitor	GLA spleen mod	GLA inh pH 4.5	ALDH1A1 block	HPGD block
O=C(O)C1C2C=CC(C2)C1C(=O)Nc1ccc2c(c1)OCCO2 (centres undefined)	-4%	22	-5%	8	1%	-18%
C=CCc1cccc(C2C(C)CCC3C(=O)N4C(Cc5c([nH]c6ccccc56)C4c4cc(OC)c(OC)c(OC)c4)C(=O)N32)c1 (centres undefined)	x	x	3%[17.5 µM]	x	9%[13.5 µM]	x
CCN(CC)c1nc2ccccc2c(N)c1-c1ccccc1	-9%	-9	1%	4	14µM*	u
O=C(c1ccc2c3c(cccc13)CC2)N1CCOCC1	-17%	-21	-24%	3	14µM*	11µM*
O=[N+]([O-])c1ccc(C(=S)N2CCCC2)cc1	x	x	5%	-8	u	x
CCc1ccc(C(=O)CSc2n[nH]c(C)n2)cc1	-18%	-30	-8%	-4	11µM*	35µM*
CC(C)c1onc(C(=O)N2CCCCCC2)c1[N+](=O)[O-]	x	x	9%	-5[21.1 µM]	25µM*	x
Cc1cccc(OCC(=O)N/N=C\c2cc3c(cc2[N+](=O)[O-])OCO3)c1C	-10%	50	4%	1	7.9µM*	-5%
CN(C)/C=C/c1onc(-c2ccccc2Cl)c1C#N	x	x	3%	-8	6.3µM*	x
COc1cccc(N2CCN(c3ncnc4c3[nH]c3ccccc34)CC2C)c1 (centres undefined)	-10%	u	7%	1	35µM*	-24%
CC(=O)NS(=O)(=O)c1ccc(NC(=S)NC(=O)CC(C)C)cc1	x	x	-1%	0	9%	x
COc1ccc2c(C)cc3n[nH]c(=S)n3c2c1	x	x	6%	0	u	x
Cc1ccc(S(=O)(=O)N(CC(=O)NCC2CCCO2)c2cccc([N+](=O)[O-])c2)cc1 (centres undefined)	x	x	1%	-1	14µM*	x
COC(=O)Cn1c(=NC(=O)c2ccc(Cl)s2)sc2cc(C)ccc21	3%	-119*	5%	0	u	u
NNC(=O)CSCc1nc(-c2ccccc2)cs1	x	x	3%	3	-4%	x
CCOC(=O)NC(NC(=S)Nc1ccc(OCC)cc1)C(Cl)(Cl)Cl (centres undefined)	-2%	31	1%	-14	7%	-3%
COCC#Cc1ccc(C2NC(C(=O)O)CCC2C)cc1 (centres undefined)	x	x	-19%[17.5 µM]	x	16%[13.5 µM]	x
Cc1cc(F)c(F)cc1C(=O)N1CCCC1	x	x	11%	-3	-3%	x
CCOC(=O)n1c(=O)oc2cc(S(=O)(=O)N3CCCCC3)ccc21	-3%	-100*	-8%	-5	1%	-21%
Cc1cc(C)n(S(=O)(=O)c2ccc(C(C)(C)C)cc2)n1	-4%	u	0%	-3	13µM*	20µM*
O=C(NCc1cccs1)C1CCN(S(=O)(=O)c2ccc(Br)s2)CC1	-12%	-2	13%	-2	-3%	0%
CCNC(=O)CCCOc1ccc(Cl)cc1Cl	0%	-1	-6%	10	1%	14µM*
